{"source": "PubChem BioAssay AID1634", "about": "(National Center for Advancing Translational Sciences (NCATS), 2009)", "note": "Out of some 260,000 compounds screened, about 150 (0.058%) were called active. Calls come from the whole dose curve; as a rule, active = well fitted inhibition curve with a large enough effect; inconclusive = small, poorly fitted or top-dose-only effect; inactive = no such curve, though single readings can be large or run the other way. Shown is part of a subset that was picked to be rich in actives. Potency is the fitted concentration of half-maximal effect."}
{"biological_target": "Pyruvate kinase PKM (Homo sapiens) (UniProt P14618)", "sequence (P14618 whole entry, looked up, canonical isoform)": "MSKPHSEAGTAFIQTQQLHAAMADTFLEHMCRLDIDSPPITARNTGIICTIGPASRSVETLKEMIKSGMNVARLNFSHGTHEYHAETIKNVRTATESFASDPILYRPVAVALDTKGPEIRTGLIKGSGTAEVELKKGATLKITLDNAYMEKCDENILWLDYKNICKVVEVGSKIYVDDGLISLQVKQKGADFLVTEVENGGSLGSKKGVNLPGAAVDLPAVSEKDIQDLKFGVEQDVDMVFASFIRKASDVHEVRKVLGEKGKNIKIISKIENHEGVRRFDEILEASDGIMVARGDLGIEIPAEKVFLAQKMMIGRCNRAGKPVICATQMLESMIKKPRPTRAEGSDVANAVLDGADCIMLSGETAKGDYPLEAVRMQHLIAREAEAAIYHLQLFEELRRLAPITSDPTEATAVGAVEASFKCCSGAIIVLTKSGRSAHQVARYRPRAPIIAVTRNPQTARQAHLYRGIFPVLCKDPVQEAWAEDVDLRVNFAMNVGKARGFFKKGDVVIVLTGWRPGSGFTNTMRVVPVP", "test": "qHTS Assay for Inhibitors of Human Muscle isoform 2 Pyruvate Kinase; note: nearly all actives have a fitted effect of over 60% in size;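 for activity change, negative = inhibition: plate controls were uninhibited enzyme wells for no effect and no-enzyme wells for full effect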", "conditions": "purified PKM2, ATP generation, Kinase-Glo luminescence; series mostly up to 57.5 µM; activity change, negative = inhibition: at the top concentration", "method": "NIH Chemical Genomics Center [NCGC] Matthew G. Vander Heiden, M.D., Ph.D. [Harvard Medical School, 77 Avenue Louis Pasteur, Boston, MA 02115] […] ATP generation was detected in a coupled reaction by luciferase-mediated luminescence, an ATP-dependent process. […] The enzyme was assayed at an intermediate level of activity to screen for both inhibitors and activators.\nNCGC Assay Protocol Summary: Three uL of substrate mix (at r.t.) in assay buffer (50 mM Imidazole pH7.2, 50 mM KCl, 7 mM MgCl2, 0.01% Tween 20, 0.05% BSA) was dispensed into white solid bottom 1,536 well microtiter plates so that the final concentrations of substrates in the assay were 0.1 mM ADP and 0.5 mM PEP. 23 nL of compound were delivered by a pin tool and 1 uL of enzyme mix in assay buffer (4 degree Celsius) was added. Plates were incubated at room temperature for 1 hour. Two uL of detection mix (Kinase-Glo, Promega; at 4 degree Celsius protected from light) was added and luminescence read by a ViewLux (Perkin Elmer) at 5 second exposure/plate. Data were normalized to the uninhibited and AC100 inhibition (no enzyme). To monitor activation, the first column contained a titration of the activator, NCGC00031955-01 (16-point 1:2 dilutions in duplicate starting at 57 uM) and the first 16 rows of column 4 contained 57 uM of NCGC00031955-01."}
{"compound": "O=C(NCCN1C(=O)S/C(=C\\c2cccnc2)C1=O)c1ccc(S(=O)(=O)N2CCCC2)cc1", "activity change, negative = inhibition": "46.1% (inactive)"}
{"compound": "CC(C)NC(=O)CCCn1c(=S)[nH]c2cc3c(cc2c1=O)OCO3", "activity change, negative = inhibition": "56.3% (inactive)"}
{"compound": "Cn1c(=O)c2c(nc(SCCNS(=O)(=O)c3ccccc3)n2C)n(C)c1=O", "activity change, negative = inhibition": "55.3% (inactive)"}
{"compound": "COc1ccc(-c2nnn(CC(=O)N(CCO)C(C(=O)NC3CCCC3)c3ccc(F)cc3)n2)cc1", "note": "(stereo not drawn)", "activity change, negative = inhibition": "-23.3% (inactive)"}
{"compound": "COc1ccc(-c2nnc(SC(C)C#N)o2)cc1", "note": "(stereo not drawn)", "activity change, negative = inhibition": "48.4% (inactive)"}
{"compound": "O=C(NC1=NCCS1)[C@H](Cc1ccccc1)N1C(=O)c2ccccc2C1=O", "activity change, negative = inhibition": "46.9% (inactive)"}
{"compound": "Cc1ccc(-c2nc(SCC(=O)Nc3ccccc3OC(F)F)c3c(C)c(C(=O)O)sc3n2)cc1", "activity change, negative = inhibition": "42.3% (inactive)"}
{"compound": "Cc1ccc(S(=O)(=O)N2CCN(Cc3cccc(C)c3O)CC2)cc1", "activity change, negative = inhibition": "51.6% (inactive)"}
{"compound": "Cc1ccnc(-n2sc3ccccc3c2=O)n1", "activity change, negative = inhibition": "19.8% (inactive)"}
{"compound": "Cn1c(SCC(=O)Nc2cccc(O)c2)nnc1-c1ccc(S(=O)(=O)N2CCOCC2)cc1", "activity change, negative = inhibition": "46.7% (inactive)"}
{"compound": "O=C(Oc1ccc(-c2nc(-c3ccccn3)no2)cc1)c1ccccc1", "Potency": "14.1 µM (active)"}
{"compound": "CC(C)CCn1cnc2c1c(=O)n(CC(=O)NC(N)=O)c(=O)n2Cc1ccccc1", "activity change, negative = inhibition": "40.9% (inactive)"}
{"compound": "Cc1ccc(NC(=O)c2cc(-c3ccc(C)o3)nc3ccccc23)nc1", "activity change, negative = inhibition": "41.8% (inactive)"}
{"compound": "O=C(Cn1nc(CNc2ccc(Cl)cc2)[n+]2c1CCCCC2)c1ccc(Cl)cc1", "activity change, negative = inhibition": "36.3% (inactive)"}
{"compound": "CN(C(=O)COC(=O)c1cc(-c2ccco2)nc2ccccc12)C1CCS(=O)(=O)C1", "note": "(stereo not drawn)", "activity change, negative = inhibition": "65.5% (inactive)"}
{"compound": "O=S(=O)(c1ccc(F)cc1)N1CCN(C(=S)NC2CCCC2)CC1", "activity change, negative = inhibition": "47.7% (inactive)"}
{"compound": "COc1ccc(COCCN2CCN(S(=O)(=O)c3ccccc3)CCC2=O)cc1", "activity change, negative = inhibition": "44.4% (inactive)"}
{"compound": "Cc1cc(C(=O)N/N=C/c2ccccc2[N+](=O)[O-])c(C)o1", "activity change, negative = inhibition": "45.8% (inactive)"}
{"compound": "CN(C(=O)CSc1nnc(N)s1)c1c(N)n(Cc2ccccc2)c(=O)[nH]c1=O", "activity change, negative = inhibition": "36.5% (inactive)"}
{"compound": "CSc1ccc(/C=N\\NC(=O)COc2ccc(Cl)cc2Br)cc1", "activity change, negative = inhibition": "21.9% (inactive)"}
{"compound": "Cc1ccc(-c2cc(C(=O)N/N=C/C=C/c3ccco3)c3ccccc3n2)cc1C", "activity change, negative = inhibition": "30.4% (inactive)"}
{"compound": "Cc1ccc(NC(=O)OCCNC(=O)c2ccncc2)cc1", "activity change, negative = inhibition": "59.5% (inactive)"}
{"compound": "Cc1ccccc1CN1C[C@@H]2C[C@@H](c3cn(C)nc3-c3ccccc3)N3CCC[C@@]23C1=O", "activity change, negative = inhibition": "83.1% (inactive)"}
{"compound": "CCOc1cccc2c1OC1(CCCCC1)N1N=C(c3cccnc3)CC21", "note": "(stereo not drawn)", "activity change, negative = inhibition": "31.1% (inactive)"}
{"compound": "Cc1nc(SCC(=O)N2CC(=O)Nc3ccccc32)c2c(C)c(C)sc2n1", "activity change, negative = inhibition": "63% (inactive)"}
{"compound": "Cc1ccccc1-n1nc(C)c2c1N=C1C(Cl)=CC(Cl)=CN1C2c1ccc(C(=O)O)cc1", "note": "(stereo not drawn)", "activity change, negative = inhibition": "34.7% (inactive)"}
{"compound": "COc1ccc(OC)c(Nc2nc(-c3ccc(O)c(O)c3)cs2)c1", "activity change, negative = inhibition": "36.2% (inactive)"}
{"compound": "COC(=O)c1[nH]c2ccccc2c1NS(=O)(=O)c1ccc(OC)cc1OC", "activity change, negative = inhibition": "32.8% (inactive)"}
